In all, about 33,000 sequences were measured (“E-score (-0.5 to 0.5)”: median about -0.0034, highest 2% from about 0.25 on). What follows is part of a selection rich in the highest values, with near analogues and random picks from the rest.
Target: T1, Yap3 (UniProt P38749)
T1 sequence: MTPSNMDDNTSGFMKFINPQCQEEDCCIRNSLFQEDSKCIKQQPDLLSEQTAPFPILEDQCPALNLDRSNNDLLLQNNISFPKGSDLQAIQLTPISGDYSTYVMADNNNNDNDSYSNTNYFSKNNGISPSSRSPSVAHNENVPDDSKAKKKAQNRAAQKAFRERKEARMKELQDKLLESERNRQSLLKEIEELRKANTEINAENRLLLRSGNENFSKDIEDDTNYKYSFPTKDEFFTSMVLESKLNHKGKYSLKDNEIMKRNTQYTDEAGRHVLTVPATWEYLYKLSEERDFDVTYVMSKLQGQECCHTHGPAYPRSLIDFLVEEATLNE
Assay: PBM E-score (8-mer binding enrichment) (E-score (-0.5 to 0.5)); higher = stronger / more preferred TF binding
Settings: protein concentration: 100 nM; construct: GST-full length
Description: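 Universal 'all 10-mer' protein binding microarrays (Agilent AMADID 015681) probed with GST-tagged S. cerevisiae TFs (full-length or DBD) made by in vitro transcription/translation (PURExpress), about 100-200 nM. Bound TF was detected with fluorescent anti-GST. Each ungapped 8-mer (which stands for itself and its reverse complement) is scored by the PBM enrichment score (E-score), a modified Wilcoxon-Mann-Whitney statistic from -0.5 to +0.5, computed with the Universal PBM Analysis Suite. Scale: above 0.35 generally sequence-specific binding.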

Sequence	PBM E-score
TTTATAAA	0.277
ATTACGGG	0.0809
CATAATCA	0.271
AGGTTTGA	-0.014
AAGTCTCA	-0.101
AATTAAGA	0.154
GAATTTCC	0.277
TAAGTAGA	0.109
ATATAGAC	0.123
ATTCGTTA	0.25
ACAAGAAA	0.268
ATAAAATC	0.207
ATTAATTG	0.245
AAGTTATA	0.175
AATGAGTA	0.33
CTAATTAG	0.347
TAGCAACA	0.114
CATGAGTA	0.0202
AGACAATC	0.129
CTCAGTTA	-0.0635
GATACTAC	0.0824
CAAATTAC	0.144
ATATATGG	0.259
ATGAGAAA	0.181
AATTATAC	0.26
AGTGGTAC	0.0484

Sequence	PBM E-score
CACGCTAA	0.0663
ATAAACAA	0.279
AGATATAA	0.211
GAATTGCA	0.101
CATTTTAA	0.219
ATACTTCA	0.0363
TAAAGATA	0.254
CACCACAC	0.096
AATTATAA	0.224
AACATACG	0.183
CCGAGCGC	0.00891
GTTCATTA	0.259
AATTTGAA	0.131
CCAACATA	0.305
ATAAAAGG	-0.011
GACAAATC	0.175
AAATTCCA	0.269
CTGACTAC	-0.0607
GTTATATA	0.224
GTATATTA	0.211
ATATAGTA	0.264
GGCTTGAA	0.0362
CACGCCTA	-0.1
CCTTATGA	0.113
CCTTATTA	0.33
TATGCGAA	0.0891

Sequence	PBM E-score
CTTTACTA	0.22
GTCTTCGA	-0.122
GTATAATA	0.287
CTGTATTA	0.258
AGCAAAAA	0.122
CTGATCGA	-0.239
CGTCCAAC	0.0756
GGGGAGAC	-0.304
CAAATCCA	0.151
AATATCAG	0.121
CGGCTGTA	-0.147
CAAATACC	0.0818
AACGCGAG	0.126
GTAGTTTA	0.203
GAAACGAC	0.123
ATATTATG	0.399
ATAAGTCC	0.0332
AAGTCGCG	0.146
AACAATTC	0.106
GATTACGC	0.108
CCAATTAC	0.274
CATCCTTA	-0.00117
CTGTAATA	0.113
AACGCGCA	0.103
ATTCTGGA	0.132
TATAAATA	0.301

Sequence	PBM E-score
CGAACAAA	0.303
GACAAAAC	0.179
ACAAAACG	0.173
AGTGCGCG	-0.0557
ACTTACGA	0.315
CATATCAG	0.064
GCTGCTCC	-0.307
AATAAAGT	0.262
TCCTTCAA	0.026
TCCTCTCA	0.0272
CGCGAGAG	-0.0457
AGCTCAGG	-0.0122
AGCGCACG	-0.0432
GATTATAA	0.244
CCTTCTCG	-0.134
CGTAATCA	0.349
AACAGCAC	0.0426
CTATACAA	0.189
AGTTGATC	0.0597
TGCAATAA	0.272
ACAGACCG	-0.0661
TGTAGAAA	0.0253
CATAATAC	0.24
GAATATCA	0.159
CATAAATA	0.197
CTCCATAA	-0.0865

Sequence	PBM E-score
ACACCATA	0.164
CACGGATA	0.291
GAGGCATC	-0.206
ATATATGA	0.185
CATGTGGC	0.0138
ATTTTACA	0.145
GTACTGAA	0.117
ACCAGCAG	-0.186
TACCACAA	0.123
AATTACGC	0.208
ATATTTAC	0.208
CCAACATC	-0.011
CACATGTA	0.109
ACCATAAA	0.141
TCGGGCCA	-0.132
TAAGGCAA	0.0224
AAGTCGAA	-0.0326
AGAATACG	0.0873
GAAGAGCA	-0.258
CACGCGAA	-0.0244
GGTCTAGA	-0.104
AAATATGT	0.286
AACGGATG	-0.101
CGATATCC	0.146
CCCGCCCC	0.022
ATAATTAG	0.347

Sequence	PBM E-score
CCTATTAC	0.176
GACGTAAA	0.0343
CAAACTCC	-0.0365
CTTTTGTC	0.0462
ACTTAAGT	0.193
AATTATCT	0.237
AATATCAT	0.277
CAATCAAA	0.0584
ATACATAG	0.112
AAATTGTC	0.154
GATATACA	0.187
GGGCTCCA	-0.262
CCAGGTTC	-0.317
ACGCGCGC	0.181
GGCGGGGA	0.233
AAGTGGAC	-0.033
CTATTAAC	0.188
GGCTTCCC	-0.127
CTTACTTA	0.113
ATCAGTAG	0.0393
ATGTGATA	0.255
CAAATATC	0.285
ATAATTTC	0.17
CAGGTTAC	0.0255
GTGAGCTA	0.0321
CTATCAAA	0.155

Sequence	PBM E-score
ATTACGTG	0.397
GGGTAAAA	0.258
CTGTGAAA	0.264
GTGTATGA	0.0534
GTATTAGA	0.217
CTGTGCCA	-0.119
TCTTGTAA	0.118
AGATCACG	0.128
CAGTAAGC	0.0593
CACAACAA	0.0683
CATTTATC	0.198
ACATGTAC	0.112
GGGTAATA	0.0455
ATTTGATA	0.273
GTATAACA	0.133
TAATAATA	0.373
CGTATTAG	0.152
GAGACGGC	-0.138
GTCGCGAC	0.324
GTAATTCA	0.177
ATATATAT	0.231
